In all, about 33,000 sequences were measured (“E-score (-0.5 to 0.5)”: median about -0.016, highest 2% from about 0.32 on). Many of the other results were omitted from the sample, so the highest values are more common in it than they were.
Molecular target: T1, Stp1 (UniProt B3LFK1)
T1 sequence: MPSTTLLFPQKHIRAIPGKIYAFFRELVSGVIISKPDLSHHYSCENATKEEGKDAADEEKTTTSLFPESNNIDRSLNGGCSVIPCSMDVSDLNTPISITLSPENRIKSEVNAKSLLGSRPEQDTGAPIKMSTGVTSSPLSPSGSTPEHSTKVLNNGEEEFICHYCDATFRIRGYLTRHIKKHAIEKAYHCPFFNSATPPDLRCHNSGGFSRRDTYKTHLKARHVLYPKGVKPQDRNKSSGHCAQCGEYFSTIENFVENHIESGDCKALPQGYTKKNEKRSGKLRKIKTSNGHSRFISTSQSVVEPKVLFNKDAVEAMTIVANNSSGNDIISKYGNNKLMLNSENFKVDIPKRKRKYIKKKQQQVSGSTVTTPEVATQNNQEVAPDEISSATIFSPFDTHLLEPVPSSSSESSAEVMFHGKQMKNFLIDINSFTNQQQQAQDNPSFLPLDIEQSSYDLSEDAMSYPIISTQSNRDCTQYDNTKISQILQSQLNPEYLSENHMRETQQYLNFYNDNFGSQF
Test: PBM E-score (8-mer binding enrichment) (E-score (-0.5 to 0.5)); higher = stronger / more preferred TF binding
Conditions: protein concentration: 200 nM; construct: GST-full length
How it was run: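 Full-length yeast transcription factors or their DNA-binding domains, GST-tagged and expressed with PURExpress, were applied at about 100-200 nM to universal all-10-mer Agilent arrays. These arrays had been made double-stranded by primer extension on fresh or once-stripped slides. Detection used fluorescent anti-GST, normalisation used masliner, and E-scores for ungapped eight-base words pooled with reverse complements came from the Universal PBM Analysis Suite.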

| Sequence | PBM E-score |
| --- | --- |
| ACACGGAT | 0.315 |
| ACGGCCGC | 0.406 |
| ACGGCGTG | 0.455 |
| ACACGGGC | 0.0838 |
| ATAAACAT | 0.222 |
| ATCAGGGA | -0.201 |
| AAAATGCC | 0.352 |
| ACCGGCAA | -0.0651 |
| ACCTCACC | -0.128 |
| GCTTGGAA | -0.00205 |
| GGATGTGA | -0.084 |
| AATAAGCC | 0.0484 |
| ACGGCGAG | 0.437 |
| AACTCAGA | 0.183 |
| ATATGGGC | -0.0537 |
| AACGGCTC | 0.407 |
| CATAAGGC | 0.344 |
| AGCTACTG | -0.229 |
| AACCCACT | 0.00826 |
| ATCGTTCG | 0.0636 |
| CACGTGCG | 0.272 |
| GAAAGACC | -0.321 |
| CGGCATTA | 0.436 |
| AGCGCCGA | 0.321 |

| Sequence | PBM E-score |
| --- | --- |
| TGATTCCA | -0.0134 |
| CGTGCCTA | 0.184 |
| CCCGTACC | 0.191 |
| TCCCGCGA | -0.312 |
| ATGCCGAA | 0.311 |
| AGCCTTGG | -0.138 |
| CGCGTCCG | -0.0671 |
| CGCCGAAC | 0.347 |
| TCGTGGCA | 0.102 |
| GGCAAGAA | 0.22 |
| AATGCACC | -0.0414 |
| CCCAATCA | -0.0533 |
| AATGCCGG | 0.137 |
| GATTTAAC | 0.148 |
| AGTGCGGA | 0.224 |
| ACGCGGCC | 0.326 |
| AGGCACGC | 0.209 |
| ACCGTAGA | 0.0293 |
| CACGGCGA | 0.474 |
| CACCACGA | -0.0238 |
| TGGGACAA | -0.23 |
| CCGGCGGA | 0.0459 |
| CCGGCACA | 0.106 |
| GGGCTGAC | -0.134 |

| Sequence | PBM E-score |
| --- | --- |
| ATTCAAAC | 0.11 |
| ACGCCTTA | 0.294 |
| AGGCACGA | 0.267 |
| GAGGCACC | 0.239 |
| AGGGAGTG | -0.0747 |
| ATGTCCTC | -0.113 |
| ACATAGTC | -0.0859 |
| CCCTTCTC | -0.259 |
| CGCGCCCA | 0.213 |
| ATTATTTA | 0.281 |
| AACCAGTT | 0.143 |
| GGGAGCTA | -0.235 |
| GCAGCGGA | -0.0607 |
| ACGGGTTG | -0.0319 |
| ATGCGCCA | 0.0976 |
| AGGCGCAC | 0.179 |
| AGAACGGA | 0.102 |
| AAGGCATG | 0.158 |
| GGCGGCTA | 0.207 |
| CACCTTTA | -0.0604 |
| GAATCGGC | 0.268 |
| CCAAGGCA | 0.173 |
| AGCCGCAC | 0.42 |
| AGGTGGCA | 0.218 |

| Sequence | PBM E-score |
| --- | --- |
| ATATCGCG | 0.127 |
| AGCGGAAC | -0.0267 |
| CACACGGA | 0.253 |
| ATTTGCCC | 0.109 |
| GTGCCGCA | 0.483 |
| AGCGAGGC | 0.197 |
| CCATGCCG | 0.336 |
| AAGCAGGG | -0.156 |
| ATGTGCGG | 0.213 |
| CCGCCTTA | 0.201 |
| AAGCGCCA | 0.0796 |
| AAGGCGTA | 0.234 |
| CCGCGCTA | 0.289 |
| ATCGTCTG | 0.0798 |
| AGGCATCA | 0.215 |
| GCCACGCC | 0.267 |
| ATAATGCC | 0.325 |
| CACCGCGA | -0.0402 |
| ATAACCCC | -0.223 |
| AGCCGTAC | 0.432 |
| GACACGGC | 0.479 |
| ACGGCTGA | 0.147 |
| AGACCAAT | -0.0691 |
| CAAGCGCC | 0.219 |

| Sequence | PBM E-score |
| --- | --- |
| ACGCGGTA | 0.0505 |
| CTGCGCGC | 0.269 |
| CGGCTCTC | 0.334 |
| CACGGCTA | 0.415 |
| CTGCCGGA | 0.02 |
| AAGAGGCT | 0.0613 |
| CAACGCCC | 0.0959 |
| ACGCGGTG | 0.0603 |
| AGGGGGGG | -0.287 |
| ATCTTAAA | -0.0445 |
| AACGCCCC | 0.213 |
| AATACGGT | 0.0778 |
| GACGCGAC | -0.0598 |
| AGGCGTTC | 0.0316 |
| TCTTTGCA | 0.165 |
| CCATTAGG | -0.209 |
| GGATGCCC | -0.245 |
| ATAAATGG | 0.0779 |
| ATACCGTA | 0.133 |
| TCGCGGCA | 0.346 |
| GTAGGTCA | -0.249 |
| AGGCATGC | 0.144 |
| ACCGCGCC | 0.3 |
| AACTGCCC | -0.192 |

| Sequence | PBM E-score |
| --- | --- |
| ACCTAGCC | -0.186 |
| TAAATCAA | 0.0833 |
| AGTATATA | 0.363 |
| CAAGCCGC | 0.299 |
| GCCGTTCA | 0.441 |
| AGGCGTAC | 0.137 |
| ACGTGCCG | 0.39 |
| ATGCGGAG | -0.0518 |
| ACCCTAGA | -0.227 |
| CAGGCGCG | 0.113 |
| ATTCGCCC | -0.0713 |
| CCATATGG | 0.0408 |
| GGATGAGA | -0.157 |
| AAGGCATT | 0.322 |
| CCTACCTA | -0.0899 |
| CAGACGGA | 0.0941 |
| AGTAACGC | 0.192 |
| CGGCGCCG | 0.484 |
| AGAGGCAC | 0.366 |
| ACAAATGC | 0.155 |
| AATGCCGC | 0.465 |
